Source: PubChem BioAssay AID1159580 (chemical genetic matrix, 2015)
The campaign covered roughly 5,500 compounds. About 2,000 (36%) were called active. About 18% were inconclusive and are not listed. Cut-off read from the data, not from the text of the source: active = normalized growth mostly below about 0.91 (no sharp cut-off); inconclusive = no clear call, values can overlap the other calls; inactive = mostly above about 0.92. The list shows a part of the results.

Assay: chemical genetic growth profiling, strain panel (AID 1159580);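 note: tested at 20 µM; growth read once vehicle control cultures reached saturation at 30 °C; 1 = growth at the plate median or of vehicle wells; lower values mean less growth of the strain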
Details: S. cerevisiae deletion strains, growth OD
[1] = locus YAL040C, strain CLN3, active compounds read low
[2] = locus YCL061C, strain MRC1 (second series), active compounds read low
[3] = locus YDR363W, strain ESC2, active compounds read low
[4] = locus YER002W, strain NOP16, active compounds read low
[5] = locus YNL175C, strain NOP13, active compounds read low
[6] = locus YNL197C, strain WHI3, active compounds read low
[7] = locus YNL224C, strain SQS1, active compounds read low
[8] = locus YOR083W, strain WHI5 (second series), active compounds read low
[9] = locus YPL241C, strain CIN2, active compounds read low
[10] = locus YAL013W, strain DEP1, active compounds read low
[11] = locus YDR150W, strain NUM1, active compounds read low
[12] = locus YGR078C, strain PAC10, active compounds read low

Measured: normalized growth

COc1cc(C(O)CN)ccc1O (configuration not stated)
inactive: [1] 1.01 | [2] 1.01 | [3] 1.02 | [4] 1.04 | locus YGR229C, strain SMI1, active compounds read low 1.01 | locus YMR263W, strain SAP30, active compounds read low 1.01 | [5] 1.02 | [6] 1.01 | [7] 1 | [8] 1.01 | [9] 1

CC(C)NC[C@H](O)c1ccc(O)c(O)c1
inactive: [10] 1.01 | [1] 0.998 | [2] 1 | [11] 0.99 | [3] 1 | [4] 1 | [12] 1.01 | [5] 1.02 | [6] 1.01 | [7] 1.01 | [8] 1 | locus YPL055C, strain LGE1, active compounds read low 0.97

CNC[C@H](O)c1ccc(O)c(O)c1
inactive: [10] 1.01 | [1] 1.04 | [2] 1 | [11] 1 | [3] 0.993 | [4] 1.01 | [12] 1.02 | locus YJR075W, strain HOC1, active compounds read low 1 | [5] 1.01 | [6] 1.01 | [7] 1.01 | locus YNL322C, strain KRE1, active compounds read low 0.997 | [8] 1.02 | [9] 1
